Experimental data from PubChem BioAssay (NCI).
The panel holds about 83,000 compounds, 20% with a hit somewhere; the sample as a whole holds those more often.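 Interpretation: 100, growth as untreated; towards 0, rising growth inhibition; 0, no net growth; 0 to -100, cell death. Compounds scoring below 10 were considered active.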 Activity calls are given as the source filed them.

Key:
Test in all cases: NCI-60 one-dose screen, 48 h (100 = growth as untreated, 0 = no growth, -100 = all killed)
Settings in all cases: 10 µM unless noted
T-47D breast = system: T-47D breast
SW-620 colon = system: SW-620 colon
MCF7 breast = system: MCF7 breast
HCT-116 colon = system: HCT-116 colon
HCC-2998 colon = system: HCC-2998 colon
KM12 colon = system: KM12 colon
BT-549 breast = system: BT-549 breast
MDA-MB-435 melanoma = system: MDA-MB-435 melanoma

SMILES	growth (T-47D breast)	growth (SW-620 colon)	growth (MCF7 breast)	growth (HCT-116 colon)	growth (HCC-2998 colon)	growth (KM12 colon)	growth (BT-549 breast)	growth (MDA-MB-435 melanoma)
Cn1cc(-c2noc(-c3cn(C)c4ncc(F)cc34)n2)c2cc(Cl)ccc21	14% (inactive)	47.4% (inactive)	38.5% (inactive)	44.5% (inactive)	97% (inactive)	61.1% (inactive)	–	–
CCN(CC)c1ccc(/C=C/c2ccc3cc(C)ccc3[n+]2CC)cc1	–	17.6% (inactive)	3.46% (active)	7.53% (active)	16.5% (inactive)	–	1.38% (active)	-33.3% (active)
CC/C=C(\C)C(CCC)(CN=O)C(=O)OCC (centres undefined)	–	109% (inactive)	102% (inactive)	92.2% (inactive)	96.2% (inactive)	112% (inactive)	112% (inactive)	117% (inactive)
CC1Cc2c(Cl)ncnc2N(C)c2ccc(O)cc21 (centres undefined)	81.7% (inactive)	38.1% (inactive)	55.1% (inactive)	65.6% (inactive)	59.4% (inactive)	10.4% (inactive)	–	–
C=CCCCCCCCCC(=O)OC(C)C	–	96.5% (inactive)	98.2% (inactive)	97.7% (inactive)	112% (inactive)	95.3% (inactive)	108% (inactive)	–
Cc1cc(C)c(-c2cc(O)c(-c3c(C)cc(C)cc3C)cc2O)c(C)c1	43% (inactive)	26.2% (inactive)	21.7% (inactive)	22.6% (inactive)	–	23.9% (inactive)	–	–
CC(C)c1ccc(C(=O)Nc2sc3c(c2C#N)CCC(=O)C3)cc1	–	-19.1% (active)	4.86% (active)	-2.81% (active)	20.7% (inactive)	5.49% (active)	-9.76% (active)	-14.4% (active)
C[N+](C)(C)c1ncnc2[n-]cnc12	84% (inactive)	96.1% (inactive)	–	105% (inactive)	–	93.6% (inactive)	–	104% (inactive)
O=C(O)c1cn(C2CC2)c2cc(N3CCN(Cc4c(O)ccc5ccccc45)CC3)c(F)cc2c1=O	29.5% (inactive)	28.2% (inactive)	16.3% (inactive)	12.7% (inactive)	32.1% (inactive)	37.5% (inactive)	–	–
